Data: PubChem BioAssay (NCATS)
Inconclusive results are not listed. Active and inactive are the calls of the source. Unless noted, calls come from the whole dose curve; as a rule, active = well fitted curve in the direction sought with a large enough effect; inconclusive = small, poorly fitted or top-dose-only effect, or another doubt; inactive = no such curve, though single readings can be large; an effect the other way counts as inactive or inconclusive.

What was measured:
[1] = target: Lysosomal acid glucosylceramidase (Homo sapiens) (UniProt P04062); assay: Glucocerebrosidase-p2 (AID 348; in the data active = potency below about 10 µM; note: potency is the fitted concentration of half-maximal effect); conditions: purified GBA, blue fluorogenic substrate, 40 min
Sequence of Lysosomal acid glucosylceramidase (Homo sapiens) (P04062 whole entry, looked up): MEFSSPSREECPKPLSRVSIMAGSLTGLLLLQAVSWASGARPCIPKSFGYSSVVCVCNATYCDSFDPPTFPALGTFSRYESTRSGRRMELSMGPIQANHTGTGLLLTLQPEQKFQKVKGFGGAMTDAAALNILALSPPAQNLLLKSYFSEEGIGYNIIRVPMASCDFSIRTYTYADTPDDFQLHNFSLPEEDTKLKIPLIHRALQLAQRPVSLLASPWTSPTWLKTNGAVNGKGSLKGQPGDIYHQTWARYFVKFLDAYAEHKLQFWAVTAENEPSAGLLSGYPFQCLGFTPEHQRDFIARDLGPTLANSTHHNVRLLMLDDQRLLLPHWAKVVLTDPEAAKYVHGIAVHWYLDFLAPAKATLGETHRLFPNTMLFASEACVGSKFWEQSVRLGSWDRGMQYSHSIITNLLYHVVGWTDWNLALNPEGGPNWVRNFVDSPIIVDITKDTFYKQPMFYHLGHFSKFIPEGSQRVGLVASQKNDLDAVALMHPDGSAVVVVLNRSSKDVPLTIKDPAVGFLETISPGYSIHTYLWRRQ
Procedure, shortened: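 Normal human glucocerebrosidase (0.2 nM) with blue fluorogenic substrate (80 uM final) in citrate/phosphate pH 5.9 with 10mM sodium taurocholate, 0.01% tween-20; 40 min RT, NaOH/glycine stop; fluorescence Ex 365/Em 440; AC50 from a titration from 0.6 nM upwards.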

[2] = AP1 Signaling Pathway (AID 357; active = well fitted curve in either direction with a large enough effect, not every such curve was filed as active;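 note: ME-180 reporter cells stimulated with EGF at its EC50 level; % is set by controls: 0 for no effect and ±100 for the full control effect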); conditions: ME-180 AP-1-bla reporter, EGF-induced, beta-lactamase ratio, 5 h; at 7.69 µM (top of the series) unless noted
Procedure, shortened: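 Titration-series screen for positive or negative modulators of EC50 EGF-induced signaling in ME-180 cells carrying an AP-1-driven beta-lactamase reporter. After 5 hours at 37 degrees Celsius, CCF4 460nm/530nm emission ratio gave %Activity; AC50 values derived.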

[3] = target: Cytochrome P450 1A2 (Homo sapiens) (UniProt P05177); assay: p450-cyp1a2 (AID 410; calls by dose curve; note: potency is the fitted concentration of half-maximal effect); conditions: recombinant CYP1A2, luciferin-ME demethylation, luminescence; series mostly up to 57 µM
Sequence of Cytochrome P450 1A2 (Homo sapiens) (P05177 whole entry, looked up): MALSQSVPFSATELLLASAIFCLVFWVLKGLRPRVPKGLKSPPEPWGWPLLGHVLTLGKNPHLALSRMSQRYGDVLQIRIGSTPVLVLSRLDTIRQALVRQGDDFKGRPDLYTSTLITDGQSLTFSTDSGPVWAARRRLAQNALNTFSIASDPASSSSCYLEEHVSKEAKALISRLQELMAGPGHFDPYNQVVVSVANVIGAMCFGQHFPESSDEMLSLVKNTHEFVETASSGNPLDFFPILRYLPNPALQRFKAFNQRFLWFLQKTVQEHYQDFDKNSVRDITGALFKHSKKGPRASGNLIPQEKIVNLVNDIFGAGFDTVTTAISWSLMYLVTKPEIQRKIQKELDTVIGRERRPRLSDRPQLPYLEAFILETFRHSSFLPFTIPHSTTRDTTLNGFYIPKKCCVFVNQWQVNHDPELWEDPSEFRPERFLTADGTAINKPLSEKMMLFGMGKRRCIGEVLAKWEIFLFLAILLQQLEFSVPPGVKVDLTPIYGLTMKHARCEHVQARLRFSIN
Procedure, shortened: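 Luminescent demethylation readout: Luciferin-ME (100uM, equal to Km) turned over by 20nM CYP1A2 for 60 min at room temperature after NADPH regeneration addition, following 10 min compound preincubation. Normalization used 57 uM furafylline as full inhibition.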

[4] = NFAT Signaling Pathway (AID 444; active = well fitted curve in either direction with a large enough effect, not every such curve was filed as active;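 note: carbachol stimulus at about its EC50 of 1 µM final; % is set by controls: 0 for no effect and ±100 for the full control effect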); conditions: Jurkat NFAT-bla M1, carbachol, beta-lactamase ratio, 5 h; at 7.69 µM (top of the series) unless noted
Procedure, shortened: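 Read-out: CCF4 FRET ratio (460 nm/530 nm) after 1 h RT dye loading, used for %activity and AC50 from titration series. Cells: Jurkat NFAT-β-lactamase/M1 line, treated with compound plus 1 uM carbachol for 5 h, 37 °C.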

[5] = target: Glucocorticoid receptor (Homo sapiens) (UniProt P04150); assay: GR-GFP Redistribution (AID 450;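 active = compounds whose dose series gives a full or clear partial fitted curve of increased nuclear translocation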; note: potency is the fitted concentration of half-maximal effect); conditions: U2OS GR-GFP nuclear translocation, laser cytometry, 2 h
Sequence of Glucocorticoid receptor (Homo sapiens) (P04150 whole entry, looked up, the tested form may be a part): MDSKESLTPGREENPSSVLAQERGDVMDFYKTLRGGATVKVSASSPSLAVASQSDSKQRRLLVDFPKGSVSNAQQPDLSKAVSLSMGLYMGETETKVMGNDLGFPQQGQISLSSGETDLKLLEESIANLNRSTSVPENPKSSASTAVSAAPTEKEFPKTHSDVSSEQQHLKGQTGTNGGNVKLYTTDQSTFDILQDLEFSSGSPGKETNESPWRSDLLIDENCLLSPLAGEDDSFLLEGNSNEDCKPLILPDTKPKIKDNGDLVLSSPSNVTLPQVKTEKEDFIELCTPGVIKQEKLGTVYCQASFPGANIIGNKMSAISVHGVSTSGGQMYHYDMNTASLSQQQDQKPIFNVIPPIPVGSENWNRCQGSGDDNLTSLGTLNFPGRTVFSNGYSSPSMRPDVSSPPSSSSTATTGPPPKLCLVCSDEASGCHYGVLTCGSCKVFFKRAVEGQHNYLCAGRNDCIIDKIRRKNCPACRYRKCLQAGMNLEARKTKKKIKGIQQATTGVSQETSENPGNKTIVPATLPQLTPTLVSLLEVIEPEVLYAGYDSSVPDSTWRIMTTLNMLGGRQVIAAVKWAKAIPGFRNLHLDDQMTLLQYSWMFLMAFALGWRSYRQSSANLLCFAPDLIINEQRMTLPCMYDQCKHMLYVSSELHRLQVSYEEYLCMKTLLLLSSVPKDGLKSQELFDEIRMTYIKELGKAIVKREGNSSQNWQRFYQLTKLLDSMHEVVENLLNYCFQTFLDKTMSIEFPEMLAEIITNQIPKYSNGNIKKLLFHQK

[6] = target: Glucocorticoid receptor (Homo sapiens) (UniProt P04150); assay: GR-EFC Redistribution (AID 451; calls by dose curve; note: potency is the fitted concentration of half-maximal effect); conditions: CHO-K1 GR-EFC translocation, beta-gal luminescence, 2 h
Procedure, shortened: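 Translocation of GR-ED fusion to nuclear EA restores b-gal, read by luminescence after 1 h room-temperature detection. Engineered CHO-K1 biosensor cells, 1,000/well, exposed 2 h at 37 C to titrations up to 46 uM final.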

[7] = target: Cytochrome P450 3A4 (Homo sapiens) (UniProt P08684); assay: qHTS Assay for Inhibitors and Substrates of Cytochrome P450 3A4 (AID 884); conditions: recombinant CYP3A4, Luciferin-PPXE luminescence; series mostly up to 57.1 µM; note: % is set by controls: 0 for no effect and ±100 for the full control effect; nearly all actives have a fitted effect of over 50% in size
Sequence of Cytochrome P450 3A4 (Homo sapiens) (P08684 whole entry, looked up): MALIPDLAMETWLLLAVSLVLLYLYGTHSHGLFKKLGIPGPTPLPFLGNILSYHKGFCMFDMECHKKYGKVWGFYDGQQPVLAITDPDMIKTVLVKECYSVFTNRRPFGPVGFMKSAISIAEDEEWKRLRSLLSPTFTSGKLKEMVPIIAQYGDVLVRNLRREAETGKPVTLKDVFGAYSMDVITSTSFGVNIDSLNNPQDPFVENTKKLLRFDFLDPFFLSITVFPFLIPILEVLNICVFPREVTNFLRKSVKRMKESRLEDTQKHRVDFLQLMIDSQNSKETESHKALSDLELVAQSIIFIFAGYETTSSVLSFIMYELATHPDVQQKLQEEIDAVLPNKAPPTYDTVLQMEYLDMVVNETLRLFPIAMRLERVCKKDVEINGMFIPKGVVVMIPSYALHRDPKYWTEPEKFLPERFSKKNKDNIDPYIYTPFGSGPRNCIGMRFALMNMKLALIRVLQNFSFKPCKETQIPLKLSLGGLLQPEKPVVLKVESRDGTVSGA
Procedure, shortened: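 Luminescent readout of luciferin produced by CYP3A4 (20 nM) dealkylation of Luciferin-PPXE, 25 uM (its KM). NADPH-driven reaction ran 60 min at RT after 10 min compound preincubation; data scaled to 57 uM ketoconazole as 100% inhibition.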

[8] = qHTS Assay for Lipid Storage Modulators (AID 1519; calls by dose curve; note: potency is the fitted concentration of half-maximal effect); conditions: Drosophila S3 cells, BODIPY lipid droplet/cell ratio, laser cytometry, cells loaded with oleic acid; for activity change, negative = inhibition: at 57.5 µM (top of the series)
Procedure, shortened: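 Cells seeded at 5,000 per well were treated with compounds over a concentration series and loaded with oleic acid (400 uM, as added). Lipid droplet fluorescence (488 nm excitation, 500-530 nm channel) was read by laser-scanning cytometry and normalized to 20 uM Triacsin C.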

[9] = target: Dual specificity protein kinase CLK4 (Homo sapiens) (UniProt Q9HAZ1); assay: qHTS Assay for Inhibitors of CDC-like Kinase 4 (Kinase-Glo Assay) (AID 1770); conditions: recombinant Clk4, Kinase-Glo ATP depletion luminescence; series mostly up to 66.7 µM; note: % is set by controls: 0 for no effect and ±100 for the full control effect; nearly all actives have a fitted effect of over 65% in size
Sequence of Dual specificity protein kinase CLK4 (Homo sapiens) (Q9HAZ1 whole entry, looked up): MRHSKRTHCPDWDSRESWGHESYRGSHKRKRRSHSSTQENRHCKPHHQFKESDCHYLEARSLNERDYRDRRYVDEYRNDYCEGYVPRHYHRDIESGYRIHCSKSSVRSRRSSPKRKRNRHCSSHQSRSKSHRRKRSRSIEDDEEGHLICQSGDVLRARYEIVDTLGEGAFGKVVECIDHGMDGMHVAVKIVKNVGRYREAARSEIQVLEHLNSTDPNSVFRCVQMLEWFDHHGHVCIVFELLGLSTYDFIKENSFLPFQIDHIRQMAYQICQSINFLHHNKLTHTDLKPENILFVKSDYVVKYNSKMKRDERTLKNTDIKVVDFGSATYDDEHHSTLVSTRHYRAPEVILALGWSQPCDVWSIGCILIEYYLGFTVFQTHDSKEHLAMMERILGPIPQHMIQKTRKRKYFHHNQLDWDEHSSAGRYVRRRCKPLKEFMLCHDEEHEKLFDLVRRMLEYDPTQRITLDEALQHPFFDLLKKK
Procedure, shortened: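 Inhibition was judged from remaining ATP, measured by Ultra-Glo luciferase bioluminescence after Clk4 (25 nM) had acted on RS peptide at 1 uM ATP for 4.5 hours, room temperature.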

[10] = target: Dual specificity protein kinase CLK4 (Homo sapiens) (UniProt Q9HAZ1); assay: qHTS Assay for Inhibitors of CDC-like Kinase 4 (ADP-Glo Assay) (AID 1771); conditions: recombinant CLK4, ADP-Glo luminescence; series mostly up to 80 µM; note: % is set by controls: 0 for no effect and ±100 for the full control effect; nearly all actives have a fitted effect of over 70% in size
Procedure, shortened: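 ADP production was read by ADP-Glo luminescence after residual ATP depletion, following 1 h room-temperature reaction of 25 nM Clk4, 1 uM ATP and 100 uM RS peptide with MgCl2, EGTA, DTT and Triton X-100.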

[11] = target: Dual specificity protein kinase CLK4 (Homo sapiens) (UniProt Q9HAZ1); assay: qHTS Assay for Inhibitors of CDC-like Kinase 4 (ADP-FP Assay) (AID 1795); conditions: Transcreener ADP fluorescence polarization; series mostly up to 50 µM;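 note: recombinant human CLK4 phosphorylating RS repeat peptide at 1 µM ATP; % is set by controls: 0 for no effect and ±100 for the full control effect; nearly all actives have a fitted effect of over 60% in size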
Procedure, shortened: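 Inhibition of ADP formation by 6.25 nM Clk4 is measured using 1 uM ATP and 100 uM RS repeat peptide over one hour. Produced ADP displaces a fluorescent tracer from antibody, lowering polarization.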

[12] = target: Ubiquitin carboxyl-terminal hydrolase 1 (Homo sapiens) (UniProt O94782); assay: Inhibitors of USP1/UAF1: Pilot qHTS (AID 504865); conditions: purified USP1/UAF1, Ub-rhodamine cleavage fluorescence; series mostly up to 54.9 µM;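 note: rhodamine fluorescence freed from ubiquitin-rhodamine substrate followed over time; top concentration of the series differs between compounds; % is set by controls: 0 for no effect and ±100 for the full control effect; nearly all actives have a fitted effect of over 35% in size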
Sequence of Ubiquitin carboxyl-terminal hydrolase 1 (Homo sapiens) (O94782 whole entry, looked up): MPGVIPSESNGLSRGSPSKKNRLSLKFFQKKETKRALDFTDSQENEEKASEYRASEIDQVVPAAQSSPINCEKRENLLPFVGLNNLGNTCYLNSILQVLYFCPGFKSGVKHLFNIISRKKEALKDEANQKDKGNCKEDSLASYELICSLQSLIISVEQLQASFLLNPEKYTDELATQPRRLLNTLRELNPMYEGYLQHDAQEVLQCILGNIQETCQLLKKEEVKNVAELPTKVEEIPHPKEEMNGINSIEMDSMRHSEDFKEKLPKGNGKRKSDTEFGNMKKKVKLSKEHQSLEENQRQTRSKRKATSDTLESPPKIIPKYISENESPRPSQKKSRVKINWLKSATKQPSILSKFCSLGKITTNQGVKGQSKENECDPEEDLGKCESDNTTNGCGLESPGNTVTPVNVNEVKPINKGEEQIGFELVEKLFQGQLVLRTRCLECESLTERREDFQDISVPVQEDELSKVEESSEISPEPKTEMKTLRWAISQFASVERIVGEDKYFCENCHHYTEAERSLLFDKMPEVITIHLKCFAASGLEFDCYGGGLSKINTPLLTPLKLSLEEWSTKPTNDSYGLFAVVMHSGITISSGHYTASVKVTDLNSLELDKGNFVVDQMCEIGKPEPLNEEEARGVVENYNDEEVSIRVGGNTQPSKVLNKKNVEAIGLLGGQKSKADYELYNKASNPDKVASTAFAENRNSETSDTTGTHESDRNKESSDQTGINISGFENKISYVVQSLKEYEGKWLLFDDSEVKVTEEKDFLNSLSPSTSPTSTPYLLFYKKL
Procedure, shortened: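 Kinetic fluorescence assay: 1nM USP1/UAF1, 15 min compound preincubation, then 150nM Ub-Rho; 480/540 nm.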

[13] = Primary qHTS for small molecule stabilizers of the endoplasmic reticulum resident proteome: Secreted ER Calcium Modulated Protein (SERCaMP) assay (AID 1508630); conditions: SH-SY5Y GLuc-SERCaMP (Gaussia luciferase released on ER calcium loss) secretion, thapsigargin, luminescence; series mostly up to 38.4 µM; note: % is set by controls: 0 for no effect and ±100 for the full control effect
Procedure, shortened: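 The SH-SY5Y reporter protocol was run at 3 concentrations up to 38.3 uM (primary) or 11 concentrations (follow-up): 16 h compound, 100 nM thapsigargin for 4 h, then extracellular luciferase luminescence.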

[14] = target: Mitogen-activated protein kinase 10 (Mus musculus) (UniProt Q61831); assay: JNK3 AlphaScreen Assay (AID 530; active = well fitted curve in either direction with a large enough effect, not every such curve was filed as active;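 note: kinase came from lysate of stimulated human HepG2 cells; signal reports phosphorylation of biotinylated GST-cJun 1-79 at Ser73 with 10 µM ATP; % is set by controls: 0 for no effect and ±100 for the full control effect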); conditions: JNK3 lysate, c-Jun phosphorylation; series mostly up to 57.1 µM
Procedure, shortened: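 qHTS titrations with 15 min compound pre-incubation before adding ATP (10 uM final). Read-out: AlphaScreen of Ser73-phosphorylated biotin-GST-cJun using HepG2 lysate JNK3 activated by IL-1β and TNFα.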

[15] = target: 3',5'-cyclic-AMP phosphodiesterase 4B (Homo sapiens) (UniProt Q07343); assay: qHTS Assay for Inhibitors of PDE-IV (AID 607; active = well fitted activation curve with a large enough effect in the main read-out, with a control signal flat, not every such curve was filed as active; note: % of control where 0% means no effect); conditions: HEK293 ACTOne CNG channel cells, membrane potential fluorescence; series mostly up to 22.9 µM
Sequence of 3',5'-cyclic-AMP phosphodiesterase 4B (Homo sapiens) (Q07343 whole entry, looked up): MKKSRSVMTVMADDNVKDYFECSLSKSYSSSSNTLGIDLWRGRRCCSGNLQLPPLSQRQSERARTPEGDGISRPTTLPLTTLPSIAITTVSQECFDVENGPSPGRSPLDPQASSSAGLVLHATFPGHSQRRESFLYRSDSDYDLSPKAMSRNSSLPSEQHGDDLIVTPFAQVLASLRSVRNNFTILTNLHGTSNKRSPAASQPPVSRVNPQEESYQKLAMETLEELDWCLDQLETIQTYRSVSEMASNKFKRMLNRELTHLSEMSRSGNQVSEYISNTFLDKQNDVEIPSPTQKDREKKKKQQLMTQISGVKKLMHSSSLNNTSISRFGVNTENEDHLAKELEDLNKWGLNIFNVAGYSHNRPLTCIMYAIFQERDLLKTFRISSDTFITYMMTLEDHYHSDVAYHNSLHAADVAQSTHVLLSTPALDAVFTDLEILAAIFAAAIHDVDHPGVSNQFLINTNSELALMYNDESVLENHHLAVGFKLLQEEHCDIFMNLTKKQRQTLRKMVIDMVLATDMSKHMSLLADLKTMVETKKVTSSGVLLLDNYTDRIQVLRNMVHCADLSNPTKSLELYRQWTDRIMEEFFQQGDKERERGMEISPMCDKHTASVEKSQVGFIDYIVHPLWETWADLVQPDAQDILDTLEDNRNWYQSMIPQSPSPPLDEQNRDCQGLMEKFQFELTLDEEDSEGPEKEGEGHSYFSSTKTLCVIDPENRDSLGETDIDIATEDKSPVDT
Procedure, shortened: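 The readout is membrane depolarisation from a cAMP-sensing CNG channel, detected with a potential dye at ex 535/em 590. Cells were HEK293-derived (endogenous PDE-IV) at 1000 cells/well, titrated up to 22.9 uM final.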

[16] = target: Cytochrome P450 3A4 (Homo sapiens) (UniProt P08684); assay: qHTS Assay for Activators of Cytochrome P450 3A4 (AID 885); conditions: recombinant CYP3A4, Luciferin-PPXE luminescence, 60 min; series mostly up to 57.1 µM; note: nearly all actives have a fitted effect of over 65% in size
Procedure, shortened: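 Activators are scored by enhanced luminescence from CYP3A4 conversion of luciferin-PPXE (25uM, equal to KM) to luciferin, after 60 min at RT with an NADPH-regenerating system.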

[17] = Stat Signaling Pathway (AID 446; active = well fitted curve in either direction with a large enough effect, not every such curve was filed as active); conditions: ME-180 (cervical carcinoma) SIE beta-lactamase reporter, IL-6 stimulated, 5 h; at 7.69 µM (top of the series) unless noted
Procedure, shortened: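 Emission at 460 and 530 nm (excitation 405 nm) reports SIE-controlled beta-lactamase in ME-180 cells. Cells received compound with 40 pM IL-6 for 5 hrs at 37 C; data scaled between 300 pM IL-6 and 125 nM JAK-inhibitor controls.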

[18] = measured here: cell count channel max response
[19] = measured here: lipid channel max response

COc1ccc(-c2nc3cnc(N4CCN(C)CC4)nc3n(Cc3ccc(F)cc3)c2=O)cc1
10.9%: max response [8, 19]
inactive: Potency [1] > 11.4 µM | Potency [5] > 9.22 µM | Potency [6] > 46 µM | Potency [7] | activity change, negative = inhibition [8] 0.278% | Potency [9] | Potency [10] | Potency [11] | Potency [12] | Potency [13]
active: activity change, negative = inhibition [2] 99.5% [activator] | Potency [3] 10 µM | activity change, negative = inhibition [4] 113% [activator]
11.6%: max response [8, 18]

O=c1c(-c2ccc(F)cc2)nc2cnc(Nc3ccccc3)nc2n1C[C@H]1CCCO1
inactive: Potency [1] > 11.4 µM | activity change, negative = inhibition [2] -19.3% | Potency [5] > 9.22 µM | Potency [6] > 46 µM | outcome [14] | Potency [15] | Potency [16] | Potency [9] | Potency [10] | Potency [11] | Potency [12] | Potency [13]
active: Potency [3] 2 µM | Potency [8] 3.55 µM
-27.1%: max response [8, 18]
-76%: max response [8, 19]

O=c1c(-c2cc(F)cc(F)c2)nc2cncnc2n1Cc1ccccc1
-10.6%: max response [8, 19]
inactive: Potency [1] > 11.4 µM | activity change, negative = inhibition [2] 16.7% | activity change, negative = inhibition [4] -18% | activity, negative = inhibition [17] -8.19% | Potency [5] > 9.22 µM | Potency [6] > 46 µM | activity change, negative = inhibition [8] 2.57% | Potency [9] | Potency [10] | Potency [11] | Potency [12] | Potency [13]
-10.3%: max response [8, 18]

Cn1c(=O)c(-c2cccs2)nc2cnc(OCc3ccccc3)nc21
active: Potency [3] 7.94 µM
20.6%: max response [8, 18]
inactive: Potency [1] > 11.4 µM | activity change, negative = inhibition [2] 16% | activity change, negative = inhibition [4] 22.3% | Potency [5] > 9.22 µM | Potency [6] > 46 µM | outcome [14] | Potency [15] | activity change, negative = inhibition [8] 6.88% | Potency [9] | Potency [10] | Potency [11] | Potency [12] | Potency [13]
29.6%: max response [8, 19]

Cn1c(=O)c(-c2ccc(Cl)cc2)nc2cnc(Nc3ccccc3)nc21
-1.32%: max response [8, 19]
23.4%: max response [8, 18]
inactive: Potency [1] > 11.4 µM | activity change, negative = inhibition [2] -22.9% | activity change, negative = inhibition [4] -8.39% | activity, negative = inhibition [17] -6.29% | Potency [5] > 9.22 µM | Potency [6] > 46 µM | outcome [14] | Potency [15] | activity change, negative = inhibition [8] -14.5% | Potency [9] | Potency [10] | Potency [11] | Potency [12] | Potency [13]

CN(C)Cc1ccccc1-c1cc(N(C)Cc2ccco2)ncn1
active: Potency [3] 15.8 µM
inactive: Potency [1] > 11.4 µM | activity change, negative = inhibition [2] 4.53% | activity, negative = inhibition [17] -3.48% | Potency [5] > 46 µM | Potency [6] > 46 µM | outcome [14] | Potency [15] | Potency [16] | activity change, negative = inhibition [8] 5.32% | Potency [9] | Potency [10] | Potency [11] | Potency [12] | Potency [13]
23.3%: max response [8, 19]
19.9%: max response [8, 18]
